The results in this text go back to ChEMBL document CHEMBL3433997, “St. Jude Leishmania screening dataset” (2016).

In general, inhibition refers to the change of the read-out against control, counted positive when it falls.

SMILES strings stand for the structures.

The target in the experiment is Solute carrier family 2, facilitated glucose transporter member 1 (Homo sapiens) (UniProt P11166). The experiment is described as follows: ST_JUDE_LEISH: Cytotoxicity at 2uM final concentration against transgenic Leishmania Mexicana promastigotes LmGLUT1 that are glucose transport deficient and complemented with the human glucose transporter GLUT1. Activity is measured by DNA content using SYBR green in vitro. Format: functional.
Sequence of Solute carrier family 2, facilitated glucose transporter member 1 (Homo sapiens) (P11166 whole entry): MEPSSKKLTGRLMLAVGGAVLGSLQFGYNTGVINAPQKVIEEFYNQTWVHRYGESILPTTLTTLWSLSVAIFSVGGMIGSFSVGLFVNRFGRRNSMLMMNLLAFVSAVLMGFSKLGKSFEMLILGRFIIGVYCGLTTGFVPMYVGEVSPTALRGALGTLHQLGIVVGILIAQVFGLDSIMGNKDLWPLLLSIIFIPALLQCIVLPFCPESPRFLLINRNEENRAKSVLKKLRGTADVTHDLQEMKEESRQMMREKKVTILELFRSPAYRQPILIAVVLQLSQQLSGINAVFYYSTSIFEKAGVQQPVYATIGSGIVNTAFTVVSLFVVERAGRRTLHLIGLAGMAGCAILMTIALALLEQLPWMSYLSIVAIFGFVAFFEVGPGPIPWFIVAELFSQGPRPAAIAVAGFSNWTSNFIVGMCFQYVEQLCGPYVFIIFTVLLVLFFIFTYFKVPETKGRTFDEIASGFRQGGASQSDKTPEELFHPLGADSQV
On to `CC(=O)c1sc(NC(=O)Nc2ccc(C)cc2C)nc1C`, for which the inhibition is 14%. For `Cc1ccc(NC(=O)c2ccc(CN3CCCN(CC4CCCCC4)CC3)cc2)cc1F` the value was 8.8%; for `CCCNCc1ccc(-c2ccc(CN(CCOC)C(=O)c3ccccc3)cc2)nc1`, 1.21%; for `CC(C)c1cn2c3c(cc(C(=O)N[C@@H](Cc4ccccc4)[C@H](O)CNC4CCCCC4)cc13)N(C)S(=O)(=O)CC2`, -1.18%. As to `CC1CN(Cc2cccc(F)c2)CCN1c1ccc(NC(=O)c2cccs2)cc1` (stereo not given), the inhibition was -0.87%. Regarding `Cc1noc(C)c1-c1cccc(CNCc2cccc(-c3cccc(-c4nc5cccc(C)c5[nH]4)c3)c2)c1`, the inhibition was -0.61%. For `COc1ccc(CC(=O)NC(CCCN2CCC3(CC2)OCc2ccccc23)c2ccc(Cl)c(Cl)c2)cc1` (stereo not given), the inhibition stood at 1.2%.

`COc1ccccc1CNC(=O)C(=O)Nc1c(-c2ccccc2)[nH]c2ccccc12`: the inhibition is -3.25%. In the case of `COc1cc(NC2=C(c3ccccc3)C(=O)c3ccccc32)ccn1`, the inhibition worked out at 4.66%.

For the molecule `CC(Cc1ccc(NC(=O)c2ccc(CNCCc3ccccc3)cc2)cc1)NCCc1cccc(Cl)c1` (stereo not given), the inhibition turned out to be 68.9%. In the case of `Oc1ccc(CCNc2nc(NCc3ccccc3-c3ccc(C(F)(F)F)cc3)nc(N3CCCNCC3)n2)cc1`, the inhibition was determined as 4.27%. With `Cc1[nH]c(C)c(-c2ccc(OCCSc3ccncc3)cc2)c(=O)c1Br` the figure was 1.9%; with `COc1ccccc1NC(=O)Nc1ccc(-c2cccc(-c3nc4ccccc4[nH]3)c2)cc1`, 3%. For `CCCc1ccc(S(=O)(=O)NC2CCN(c3ccnc(Nc4ccc(OC)cc4)n3)C2)cc1` (stereo not given) the value was 8.11%; for `C[C@@H]([C@@H](CCCc1ccc(Cl)cc1)C(=O)N[C@H](C(=O)Nc1cccnc1)C(C)(C)C)N(O)C=O`, 1.13%; for `CCCOc1ccc(OCCCON2C(=N)N=C(N)NC2(C)C)cc1`, 1.05%.

As to `CC(C)(CNC(=O)C1CCN(CCOc2ccc(Cl)cc2)CC1)c1nc(-c2ccc(Cl)c(O)c2)c(-c2ccncc2)[nH]1`, the inhibition was found to be 0.46%.

With `CCCCCCCN1CCC(NC(=O)Nc2ccnc3ccc(OC)cc23)C(CO)C1` (stereo not given), the inhibition is -0.96%. With `Cc1cc(NC(=O)NCCN2CCC(NC(=O)c3ccc(F)cc3)CC2)c2ccccc2n1` the figure was -0.27%. Consider `Cc1ccc([S+]([O-])Cc2ccc(Cl)cc2)cc1` (stereo not given), for which the inhibition was -0.22%.

For the molecule `CN(C)c1ccc(-c2csc(C(=O)NC3CCN(CCC(C)(C)C)C3)c2)cc1` (stereo not given), the inhibition stood at 3.05%.

For the molecule `Cc1ccc(C(NC(=O)c2ccccc2)c2ccc3cccnc3c2O)cc1` (stereo not given), the inhibition is 4.29%.

Regarding `CCN(CC)CCN(Cc1ccc(-c2ccc(Cl)cc2)cc1)C(=O)Cn1cc(CN(C)C)c(=O)nc1SCc1ccc(F)cc1`, the inhibition was found to be 0.45%.

`COc1ccc(CNCc2ccccc2)cc1-c1ccc(S(=O)(=O)NCCN2CCCC2)cc1`: the inhibition turned out to be 2.89%. With `COc1cc(CCOc2c(C)nc(N)nc2N)cc(OC)c1OC` the figure was -0.69%; with `CCCC(C)Nc1nc(C)cc(N[C@@H](CC(C)C)C(=O)NCCOc2ccccc2)n1` (stereo not given in full), 21.4%.

As to `CC(C)CCCC(C)(C)NC[C@@H](O)[C@H](Cc1ccccc1)NC(=O)c1cc(NC(C)C)cc(N2CCCCS2(=O)=O)c1`, the inhibition is -0.83%.

On to `COc1ccc(CNCc2ccccc2)cc1-c1cccc(S(=O)(=O)NCCN2CCCC2)c1`, for which the inhibition stood at 1.03%. With `c1cc(CNCCc2ccncc2)cc(-c2cccc(-c3nc4ccccc4[nH]3)c2)c1` the figure was 13.1%; with `COc1cccc2c(NN=Cc3cccc(Cl)c3)ccnc12`, 0.32%; with `CN(C)CCOc1ccc2c(=O)cc(CCc3cccc(F)c3F)n(CC(=O)N(C)Cc3ccc(-c4ccc(C(F)(F)F)cc4)cc3)c2c1`, -1.05%. With `CCN(CC)CCCC(C)Nc1c(-c2ccc(Br)cc2)cnc2ccccc12` (stereo not given) the figure was 57.5%; with `COc1cc(/C=N/Nc2nc(Nc3ccccc3)nc(Nc3ccccc3)n2)ccc1OCc1ccccc1[N+](=O)[O-]`, 4.18%. With `COc1ccc(N2CCN(CCCCNC(=O)c3ccc(/C=C/c4ccc(Cl)c(Cl)c4)cc3)CC2)c(OC)c1` the figure was -0.28%; with `O=C(NC1CCN(Cc2ccc3c(c2)OCCO3)CC1)c1ccc(-c2cccc(C(F)(F)F)c2)s1`, 3.14%. As for `Nc1cccc(-c2ccc3ccnc(N)c3c2)c1`, the inhibition was 3.63%. For the molecule `COc1ccc2nccc([C@@H](O)CN3CCC(NCc4cc5c(cc4F)SCC(=O)N5)CC3)c2n1`, the inhibition is 9.08%. For `Cc1nc2ccccc2n1C1CC2CCC(C1)N2CCC1(c2ccccc2)CCN(C(=O)Nc2ccc(C(F)(F)F)cc2)CC1` (stereo not given) the value was 4.65%; for `Cc1[nH]c(C)c(-c2ccc(Oc3ccc(F)cc3)cc2)c(=O)c1Cl`, 4.38%. With `CC(C)c1cc2c(ccc3nc(N)nc(N)c32)o1` the figure was 3.76%.
